Hits are enriched below; roughly 7.5% of the tested compounds scored in any of these assays.
NPC1 promoter act = activators of NPC1 promoter; Potency, µM (doses to about 9.22 µM), for the others: at the highest dose activation, most hits filed as activators; 320,000 tested, 2.4% active; Huh7 NPC1 promoter luciferase reporter, 24 h; also: % of control where 0% means no effect; nearly all actives have a fitted effect of over 60% in size
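Stable NPC1-promoter luciferase Huh7 line; cpd (DMSO) 24 h, 37 °C, 5% CO2; Amplite luciferase reagent 10 min RT; luminescence readout. qHTS format.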
FLuc modulator = firefly luciferase modulation, counter-screen for miR-21 project. Potency, µM (top dose mostly 57.5 µM), inactives show at the top dose activity change, negative = inhibition, actives largely listed as inhibitors. purified FLuc, Km substrates, luminescence inhibition. P08659. 360,000 tested, 6.9% active;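 also: plate controls were vehicle for no effect and reference inhibitor for full effect; nearly all actives have a fitted effect of over 55% in size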
Target sequence (P08659 whole entry, looked up): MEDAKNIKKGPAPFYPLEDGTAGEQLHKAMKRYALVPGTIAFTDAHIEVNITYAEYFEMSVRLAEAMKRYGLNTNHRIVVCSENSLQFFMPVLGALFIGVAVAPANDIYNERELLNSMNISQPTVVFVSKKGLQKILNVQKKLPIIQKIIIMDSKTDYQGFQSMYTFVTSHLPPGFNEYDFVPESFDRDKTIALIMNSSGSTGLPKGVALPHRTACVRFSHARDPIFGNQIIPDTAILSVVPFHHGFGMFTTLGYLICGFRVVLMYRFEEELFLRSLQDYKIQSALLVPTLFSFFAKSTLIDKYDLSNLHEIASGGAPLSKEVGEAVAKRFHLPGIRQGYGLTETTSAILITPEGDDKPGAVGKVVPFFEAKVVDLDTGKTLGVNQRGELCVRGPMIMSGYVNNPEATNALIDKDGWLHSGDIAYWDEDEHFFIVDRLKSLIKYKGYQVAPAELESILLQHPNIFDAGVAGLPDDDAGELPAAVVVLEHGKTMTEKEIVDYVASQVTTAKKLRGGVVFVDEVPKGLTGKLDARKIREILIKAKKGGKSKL
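Purified P. pyralis luciferase (10nM final) with 10uM D-luciferin and 10uM ATP (Km levels) in 50mM Tris acetate pH 7.5, 10mM Mg acetate, 0.01% Tween-20, 0.05% BSA; qHTS 6-point titration, ~60 µM downward; luminescence read.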
Luc counter = Kinase-Glo luciferase inhibition (counter-screen) | Kinase-Glo luciferase, ATP luminescence, 8 min | Q27757 | Potency, µM (series often up to 38.3 µM), for the others: at the highest dose activity change, negative = inhibition, most hits filed as inhibitors | AID 1379 | 200,000 tested, 0.28% active; also: % is scaled to controls: 0 for no effect and ±100 for the full control effect; nearly all actives have a fitted effect of over 60% in size
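Kinase-Glo luciferase light output from ATP and luciferin was measured with 10 uM ATP, within the enzyme's linear range. Buffer: 50 mM imidazole pH 7.2, 50 mM KCl, 7 mM MgCl2, 0.01% Tween 20, 0.05% BSA; luminescence read after 8 min at ambient temperature.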
Rab9 promoter act = activators of Rab9 promoter; Huh7 Rab9 promoter-luciferase reporter, luminescence, 24 h; Potency, µM (titrated, usually from 9.22 µM), without a hit: at the highest dose activation, negative = inhibition, actives largely listed as activators; 320,000 tested, 2.8% active; also: % of control where 0% means no effect; nearly all actives have a fitted effect of over 60% in size
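Luminescence read-out: Huh7 cells stably expressing Rab9-luciferase, treated 24 h with compound at 37 °C, then lysed with luciferase reagent for 10 min at ambient before reading.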
SMN2 splice enh = SMN2 splice variant enhancement; Potency, µM (series often up to 46.1 µM), without a hit: top-dose activity change, positive = activation, actives largely listed as activators; 210,000 tested, 2.8% active; HEK293 SMN2-luciferase splicing reporter, luminescence, 30-36 h; also: % of control where 0% means no effect; nearly all actives have a fitted effect of over 55% in size
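HEK293 cells carry an SMN2 minigene-luciferase reporter in which exon 7 inclusion puts luciferase in frame. Cells were seeded at 2000 cells/well, attached for 10-12 hours, then exposed to compounds for 30-36 hours at 37C before ONE-Glo luminescence.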
ELG1 genotoxic = inducers of genotoxicity in HEK293T ELG1-luciferase cells. HEK293T ELG1-luciferase reporter, luminescence, 16 h. Potency, µM (highest dose often 46 µM), for the others: top-dose activity change, positive = activation, hits mostly activators. 330,000 tested, 1.3% active. AID 504466; also: % of control where 0% means no effect; nearly all actives have a fitted effect of over 60% in size
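Reporter readout depends on ELG1 protein level, which increases with genetic stress. After 16 hr compound exposure at 37 °C, luciferase activity was quantified using ONE-Glo.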
* hit, by the source's call; ? = inconclusive; · = no result given; [ ] = dose if it differs, or a comment. Calls follow the shape of the dose curve; as a rule, active = well fitted curve in the direction sought with a large enough effect; inconclusive = small, poorly fitted or top-dose-only effect, or another doubt; inactive = no such curve, though single readings can be large; an effect the other way counts as inactive or inconclusive. Potency is read from the fitted curve at half-maximal effect.

SMILES	NPC1 promoter act	FLuc modulator	Luc counter	Rab9 promoter act	SMN2 splice enh	ELG1 genotoxic
Cc1ccc2sc(-c3ccc(NC(=O)/C=C\C(=O)O)cc3)nc2c1	?	0.95µM*	-4%	2.8µM*	7.1µM*	?
Cc1ccccc1Nc1c(-c2ccco2)nc2c(C)cccn12	·	13µM*	·	·	16µM*	·
COc1ccc(NC(=S)Nc2ccc(OC)cc2OC)c(OC)c1	4%	0%	-1%	-4%	-4%	-1%
O=C(NCCc1nc2ccccc2[nH]1)C1CCC(=O)N(CCc2cccc(F)c2)C1 (stereo not given)	2%	0%	·	-2%	·	1%
CCC(Oc1ccccc1F)C(=O)Nc1c(C(=O)c2ccccc2)oc2ccccc12 (stereo not given)	·	1%	·	·	-7%	·
CCN(c1ccc(NC(=O)CSCc2c(C)noc2C)cc1)C(C)C	-2%	-6%	·	2%	·	-1%
Cc1csc(NC(=O)CCc2c(C)nc3cc(-c4ccc(Cl)cc4)nn3c2C)n1	1%	11µM*	11%	-2%	-83%	-15%
CNC(=O)c1ccc(OC2CSC2)cc1	·	1%	0%	·	2%	·
CC(C)(C)C(=O)OC/C(N)=N/OC(=O)c1ccc(Cl)cc1	-5%	?	·	-1%	·	2%
O=c1[nH]c(N/N=C/c2ccc(O)cc2)nc2ccccc12	?	11µM*	0%	2.2µM*	22µM*	21µM*
C=C1C=C(C(F)F)n2ncc(C(=O)Nc3ccc(C(C)CC)cc3)c2N1 (stereo not given)	·	0%	·	·	·	·
CCC(=O)Nc1cc(OC)c(NC(=O)c2ccccc2)cc1OC	-1%	-3%	-1%	-1%	?	-6%
O=C(NC1CC1)c1cccc(NC(=O)c2cn3ccccc3n2)c1	?	·	·	3.2µM*	·	12%
COc1ccc(NC(=O)O/N=C/c2ccc(Br)cc2)cc1	10%	27µM*	·	0%	·	3%
CCCc1cc(C(=O)Nc2cccc([N+](=O)[O-])c2)cs1	?	11µM*	·	?	·	14%
COC(=O)c1ccc(C(=O)Nc2ccc(F)cc2)cc1	2.5µM*	12µM*	·	?	·	14%
CCNC(=O)c1sc2cc(C)ccc2c1Cl	?	11µM*	0%	3.2µM*	30%	?
Cc1ccc(S(=O)(=O)CC(=O)Nc2ccccn2)cc1	-1%	1%	·	4%	·	-2%
COc1ccc(/C=C/C(=O)N2CCOCC2)cc1OC	-3%	-2%	·	7%	·	0%
COC(=O)c1sccc1NC(=O)Nc1ccc(F)cc1	1%	8.5µM*	·	0%	·	11%
O=C(NCc1ccccc1Cl)c1ccccc1NC(=O)c1nsc2ccccc12	·	17µM*	·	·	·	·
O=[N+]([O-])c1cccc(/C=N/N=C\c2ccccc2)c1	2%	3.4µM*	·	-2%	·	8%
COc1cc(/C=N/Nc2ccc(Cl)c(C(=O)O)c2)ccc1OC(=O)c1ccccc1F	?	17µM*	·	24%	·	14%
O=C(NCc1ccc(Cl)cc1)C1CCCN1C(=O)Nc1ccccc1 (stereo not given)	1%	6%	·	-4%	·	2%
N#C/C(=C\c1ccc(Cl)cc1)c1nc2ccccc2[nH]1	·	-18%	·	·	7%	·
SMILES	NPC1 promoter act	FLuc modulator	Luc counter	Rab9 promoter act	SMN2 splice enh	ELG1 genotoxic
O=C(Nc1sc2c(c1C(=O)O)CCCCC2)c1cccs1	?	2.7µM*	-6%	4.5µM*	?	7%
Cc1ccnc(NC(=O)c2cccs2)c1	3.5µM*	15µM*	?	2.2µM*	?	?
O=C(NNS(=O)(=O)c1ccccc1F)c1sccc1-n1cccc1	-3%	-20%	3%	-5%	1%	-1%
Cc1ccc(C2=N/C(=C\N3CCCCC3)C(=O)O2)cc1	2.2µM*	5.4µM*	0%	1.1µM*	?	4.1µM*
O=C1CCn2nc(-c3ccc(Cl)cc3)cc2N1	?	19µM*	0%	?	13µM*	?
Cc1cccc(OCC(=O)Nc2cccc(O)c2)c1	-2%	17µM*	-2%	0%	13%	10µM*
O=C(COc1cc([N+](=O)[O-])cc2cccnc12)NCCC1=CCCCC1	-5%	0%	·	4%	·	-9%
CC(C)(C)C(=O)O/N=C(\N)COc1cccc(Cl)c1	3%	17µM*	·	-1%	·	8%
CC(C)C(=O)Nc1nc2cc3c(cc2s1)OCO3	?	13µM*	1%	?	-7%	18µM*
c1ccc2c3n(nc2c1)CCCO3	0%	3%	·	-1%	·	4%
CN(C(=O)c1ccc(COc2ccccc2Cl)o1)c1ccccc1	20%	-5%	·	-6%	·	-1%
Nc1ccc(S(=O)(=O)NCCS(=O)(=O)O)cc1	·	·	-2%[7.66 µM]	·	-3%[9.22 µM]	·
O=C(NC(=O)c1ccccc1)NC1(C(F)(F)F)OCCO1	2.5µM*	11µM*	-1%	4µM*	16µM*	?
CCN1CCN(CC(=O)Nc2sc3c(c2C#N)CCC(C)C3)CC1 (stereo not given)	-2%	2%	-6%	1%	-6%	0%
COc1cc2cc3c4c(cc(OC)c(OC)c4c2cc1OC)CCN3C	·	·	1%	·	·	·
O=C(Cc1c(F)cccc1Cl)OCN1C(=O)c2ccccc2C1=O	4%	?	·	7%	·	0%
CC(=O)c1cn(CC(=O)Nc2ccc(C)cc2C)c2ccccc12	-23%	1%	-2%	-31%	-79%	-3%
N#CCCNS(=O)(=O)c1ccc(C(=O)OCCCOC(=O)c2ccc(S(=O)(=O)NCCC#N)cc2)cc1	16%	1.2µM*	·	11%	·	-12%
O=c1nc(N/N=C/c2c[nH]c3ccccc23)cn[nH]1	2.5µM*	12µM*	·	2µM*	·	10µM*
O=C(Nc1ccccc1C(=O)O)c1ccc(NC(=O)C2CC2)cc1	1%	0%	·	0%	·	-11%
CC(C)(C)c1cc(NCCCn2ccnc2)n2ncc(-c3ccccc3)c2n1	2µM*	5.4µM*	·	2.2µM*	·	?
Cc1ccc(C(=O)NN2C(=O)C3C(C2=O)C2C=CC3C23CC3)cc1 (stereo not given)	0%	5%	1%	-6%	-17%	-2%
CCN(Cc1ccncc1)Cc1nc(Cc2ccccc2Cl)no1	-8%	-1%	2%	0%	·	-6%
O=C(O)COc1ccccc1/C=N/NC(=O)c1cc(-c2ccccc2)nc2ccccc12	0%	2.7µM*	·	-2%	·	0%
O=C(Nc1cccc(Cl)c1)N1CC2CCCN2c2ccccc21 (stereo not given)	·	-8%	·	·	·	·
O=C(CC(=O)c1ccccc1)Nc1ccc2c(c1)OCCO2	2.5µM*	6.7µM*	-6%	1.4µM*	13µM*	?

Compound activity deposited in PubChem by National Center for Advancing Translational Sciences (NCATS).
